aSyn UTR act: Activators via SNCA 5'UTR binding, MLPCN | AID 1814 | alpha-synuclein 5'UTR reporter, activators screen | actives 7.1% (n = 300,000) | activity score, % (tested at 7.5 µM), hits read low; in the data active means activity score below about -60%
Numbers without * were called inactive. A selection follows.

SMILES	aSyn UTR act
Cc1ccc(SCC(=O)c2c(C)nc3ccccn23)cc1	-85*
CC(C)=CC(=O)Nc1ccc(Br)cc1	-191*
CC(C)COC(=O)Nc1nnc(Cc2ccccc2)s1	-97*
Cc1ccc(C(=O)/C=C\C(=O)c2ccc(C)cc2)cc1	-63*
CC1CCC(NC(=O)CCNC(=O)c2ccc(Br)cc2)CC1 (configuration not stated)	-71*
O=C(O)c1ccc(N/N=C/c2cn(Cc3ccccc3F)c3ccccc23)cc1	-65*
COc1ccc(C(CC(=O)Nc2nccs2)n2cccc2)cc1 (configuration not stated)	-168*
O=C(NCCc1ccccc1)c1cnc2ccccc2n1	-99*
O=C(Cc1cccs1)Nc1nc2c(s1)CCCC2	-97*
Cc1ccc2[nH]c3c(NCc4ccco4)ncnc3c2c1	-203*
Cc1ccc(C(=O)N/N=C/c2cn(Cc3ccccc3)c3ccccc23)cn1	64
O=C(NCCc1ccccc1)Nc1ccc(Cl)cc1	-178*
O=C(Cc1ccccc1[N+](=O)[O-])NCc1ccccc1Cl	-147*
Cc1cc(C)c2cc(C(=O)Nc3ccccc3)[nH]c2c1	-81*
CCOC(=O)c1cc2cc(OC)ccc2[nH]1	-147*
Cc1ccc(N=Cc2ccc(O)cc2O)cc1F	-84*
OCC(O)/C=N/Nc1nc2ccccc2s1 (configuration not stated)	-72*
O=C(COc1ccccc1)Nc1ccc(-c2nnc(-c3ccco3)o2)cc1	-84*
Cc1ccc(-c2cc(C(=O)Nc3cc(C)ccc3O)no2)cc1	-183*
CCCc1nn(C)c(C(=O)Nc2ccc(C)c(C)c2)c1Cl	-102*
Oc1ccc(/C=N/Nc2ncnc3c2ncn3Cc2ccccc2)cc1O	-67*
C/C(=N\Nc1ncc(Cl)cc1Cl)c1ccc(OC(F)F)cc1	-62*
Cc1cc2nc(-c3ccc(SCc4ccc(C#N)cc4)nc3)[nH]c2cc1C	-105*
O=C(Nc1cccc(F)c1)c1ccc(CSc2ccccc2)o1	-121*
CCOC(=O)c1ccc(-c2ccc(/C=N/NC(=O)CN(c3ccccc3Br)S(C)(=O)=O)o2)cc1	-140*
SMILES	aSyn UTR act
O=C(O)c1ccc(N/N=C/c2ccc(OC(=O)c3ccccc3Cl)cc2)cc1	57
COc1ccc(NC(=O)c2ccc3[nH]c(C)c(C)c3c2)cc1	-101*
CCc1ccc(NC(=O)c2cnc(SC)nc2C)cc1	-93*
COCC(C)Nc1ncnc2c1cnn2-c1ccc(Cl)cc1 (configuration not stated)	-132*
O=c1c2cnn(-c3ccccc3)c2nc(-c2cccs2)n1-c1cccc(Cl)c1	-63*
Cc1cc(/C=N/n2cnnc2)c(C)n1-c1ccc(OCc2ccc(F)cc2)cc1	-73*
COc1ccc(/C=N/Nc2cc(N(C)C)nc(N(C)C)n2)cc1	-65*
CN(C)c1ccc(C(=O)N=c2sccn2C)cc1[N+](=O)[O-]	-117*
C=CCn1c(C)csc1=Nc1ccc(C(C)=O)cc1	-99*
CSc1nnc2c(n1)c(C)nn2-c1cccc(C)c1	-172*
O=C(NC(=S)Nc1ncccn1)c1ccc(F)cc1	-203*
CCOc1ccc2nc(N=NC3=C(O)CC(C)(C)CC3=O)sc2c1	-98*
COc1ccc(Cn2c(C3CC3)nc3ccc(NC(=O)c4cccnc4)cc3c2=O)cc1	-176*
Oc1ccc(N=Nc2ccccc2C(F)(F)F)c2cccnc12	72
O=C(O)c1ccc(N/N=C/c2ccc(-c3ccccc3Cl)o2)cc1	-65*
CCc1ccc(C(=O)NCc2cccs2)s1	-63*
COc1ccc(C(=O)c2oc3ccccc3c2N)cc1	-179*
CCc1ccc(NC(=O)N2CCC(c3ccccc3)C2)cc1 (configuration not stated)	-172*
O=C(NCc1ccncc1)C(=O)Nc1nc2ccccc2s1	-72*
COc1ccc(CCC(=O)Nc2ccc(-c3noc(-c4ccc(OC)c(OC)c4)n3)cc2)cc1	-158*
O=C(/C=C/c1ccco1)NC(=S)Nc1ccccc1	-104*
O=C(Nc1cccc(F)c1)Nc1ccc2c(c1)CCC2	-160*
CN1C=C/C(=C\c2cc[n+](C)c3ccccc23)c2ccccc21	74
CS(=O)(=O)c1cnc2c(-c3ccsc3)cnn2c1N	-85*
O=C(CSc1ncn[nH]1)Nc1ccc2c(c1)OCCO2	-62*
SMILES	aSyn UTR act
COc1ccc(Br)cc1/C=C/C(=O)Nc1ccc2ccccc2c1	-91*
Clc1cc(Cl)c(OCc2nc(-c3ccccn3)no2)cc1Cl	-85*
CSC1=NC(C(Cl)(Cl)Cl)N=C(c2ccc(C)cc2)N1 (configuration not stated)	118
CC(=O)Nc1ccc(-c2csc(-c3cccnc3)n2)cc1	-112*
c1coc(CNc2nc(-c3ccncc3)cs2)c1	-92*
CC(=O)N(Cc1ccc(F)cc1)C1=C(NCc2ccccc2)C(=O)c2ccccc2C1=O	92
O=C1CC(c2ccccc2F)c2cc3c(cc2N1)CCC3 (configuration not stated)	65
CCC(C)Nc1nc(N)c([N+](=O)[O-])c(Nc2cc(OC)ccc2OC)n1 (configuration not stated)	97
Cc1ccc(C(=O)NCCC(=O)N2CCOCC2)cc1	-101*
CN(C)/C=C/c1oc2ccc(O)cc2c1[N+](=O)[O-]	-86*
O=C(CSc1nc2ccccc2o1)NCc1ccc2c(c1)OCO2	-79*
Brc1ccc(C2=Nn3c(nnc3-c3n[nH]c4c3CCC4)SC2)cc1	86
CN(c1ccc(C(=O)Nc2ccc3c(c2)OCCO3)cc1)S(C)(=O)=O	-149*
COC(=O)c1c(NC(=O)c2ccc(C)o2)sc2c1CCCCC2	-184*
COc1cccc(NC(=O)c2ccc3c(c2)N(C)CCS3)c1	-117*
O=C(C#Cc1ccccc1)c1ccco1	-141*
c1ccc(N2CCN(c3nc4ccccc4[nH]3)CC2)nc1	-136*
Cc1nc(NC(=S)NC(=O)c2ccccc2)sc1C	-161*
CCN(CC)c1ccc(/C=N/NC(=O)OC(C)(C)C)cc1	-153*
COc1ccc(NC(=O)C#Cc2ccccc2)cc1OC	-212*
c1cncc(-c2noc(-c3ccco3)n2)c1	-91*
COc1ccc(-n2c(SCC(=O)Nc3ccc(Br)cc3)nc(O)cc2=O)cc1	-119*
C/C(=C\C(=O)c1ccccc1)NCc1ccc(F)cc1	-64*
Cc1cc(NC(=O)/C=C/c2ccc(Cl)cc2)no1	-78*
Cc1csc(NC(=O)Nc2ccc(Cl)cc2)n1	-115*
SMILES	aSyn UTR act
COc1cccc(C2=NN(S(C)(=O)=O)C(c3cccs3)C2)c1 (configuration not stated)	-107*
CNC(=O)c1sc(-c2ccc(Cl)cc2)nc1C	-187*
Cc1ccc(NS(=O)(=O)c2ccc(-c3cnc(C4CC4)o3)cc2)c(C)c1	77
O=C(N/N=C/c1ccc([N+](=O)[O-])s1)c1ccncc1	-64*
Cc1ccc(C(=O)CCc2ccc(N)cc2)cc1	-77*
O=C(NC1CC1)c1ccc2c(Cl)c3c(nc2c1)CCCC3	-87*
CS(=O)(=O)N1N=C(c2ccc(Cl)cc2)CC1c1cccs1 (configuration not stated)	-178*
O=C1CC(/C=C/c2ccccc2)=Nc2ccccc2N1	-252*
CNc1nc(-c2ccc([N+](=O)[O-])cc2)cs1	-135*
O=C(/C=C/c1ccc(O)cc1)c1ccc(O)cc1O	-244*
O=[N+]([O-])c1ccc2nc(N3CCCC3)sc2c1	-121*
Nc1nnc(/C=C/c2ccccc2Cl)s1	-81*
